Pf growth 48h: Primary qHTS for delayed death inhibitors of the malarial parasite plastid, 48 hour incubation; P. falciparum luciferase growth in erythrocytes, 48 h; Potency, µM (series often up to 28.7 µM), for the others: at the top dose activity change, negative = inhibition, usual class: inhibitors; hit rate 5.9% among 310,000; AID 504832, 2011; further: potency means the concentration at half of the fitted maximal effect; on the % scale 0 is the no-effect control and ±100 the full control effect
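First compound was added to culture medium, then infected red cells at 0.1% parasitemia and 2% hematocrit (final). After incubation at 37 C under 5% CO2, luciferase detection reagent was dispensed and light output recorded.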
Cycloheximide cs: Cycloheximide Counterscreen for Small Molecule Inhibitors of Shiga Toxin | hit rate 12% among 300,000 | max response, % | AID 2314, 2010 | cell reporter, cycloheximide protein synthesis inhibition counterscreen; in the data active means max response mostly above about 13%, no sharp cut-off; inactive means mostly below about 14%; further: read at 38.3 µM for the half of the compounds with a filed dose; 0% is about no effect
Pf growth 96h: Primary qHTS for delayed death inhibitors of the malarial parasite plastid, 96 hour incubation; hit rate 6.9% among 320,000; P. falciparum luciferase reporter growth, 96 h; AID 504834, 2011; Potency, µM (highest dose often 28.7 µM), for the others: at the top dose activity change, negative = inhibition, actives largely listed as inhibitors; further: potency means the concentration at half of the fitted maximal effect; on the % scale 0 is the no-effect control and ±100 the full control effect
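Compounds incubated with erythrocytes infected by luciferase-expressing P. falciparum (2% hematocrit, 0.05% parasitemia final) for 96 hours, 37 C in 5% CO2. Growth inhibition scored as decreased luciferase luminescence.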
Shiga toxin inh: A qHTS for Small Molecule Inhibitors of Shiga Toxin; Vero cells, Shiga toxin protein synthesis inhibition reporter; inhibition, % at 38.7 µM; hit rate 9.2% among 290,000; AID 2315, 2010; in the data active means inhibition mostly above about 28%, no sharp cut-off; inactive means mostly below about 43%; further: 0% is about no effect
SARS PLpro yeast: qHTS of Yeast-based Assay for SARS-CoV PLP; S. cerevisiae expressing SARS-CoV PLpro, growth rescue; Potency, µM (top dose mostly 32.9 µM), for inactives: at the highest dose activity, positive = growth rescue, hits mostly activators; hit rate 0.19% among 330,000; calls by dose curve; further: potency means the concentration at half of the fitted maximal effect; 0% is about no effect; nearly all actives have a fitted effect of over 55% in size
AMA1-RON2 inh: qHTS for Inhibitors of AMA1-RON; Towards Development of Antimalarial Drug Lead: Primary Screen | AlphaScreen AMA1-biotinylated RON2 peptide binding | AID 720542, 2013 | hit rate 0.2% among 360,000 | Potency, µM (top dose mostly 58.2 µM), inactives show at the top dose activity change, negative = inhibition, most hits filed as inhibitors | Plasmodium falciparum AMA1 (3D7) - RON2 peptide interaction;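 further: potency means the concentration at half of the fitted maximal effect; 0% = vehicle wells and -100% = peptide control; nearly all actives have a fitted effect of over 45% in size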
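AMA1 (3D7) with his tag at 25 nM final met compounds first, then biotinylated RON2 peptide at 25 nM; detection used donor plus acceptor beads, 10 µg/mL apiece, read by AlphaScreen after 30 min at room temperature.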
Starred values were filed as active, the others as inactive; i = inactive; ? = inconclusive; . = not tested or not shown; ! = not confirmed by another sample; [ ] = dose if it differs, or a comment. This is a sample that favours compounds with a hit; in the whole collection about 19% have one here. Unless noted, the call rests on the fitted dose curve; in most records, active means well fitted curve in the direction sought with a large enough effect; inconclusive means small, poorly fitted or top-dose-only effect, or another doubt; inactive means no such curve, though single readings can be large; an effect the other way counts as inactive or inconclusive.

SMILES | Pf growth 48h | Cycloheximide cs | Pf growth 96h | Shiga toxin inh | SARS PLpro yeast | AMA1-RON2 inh
CC(=O)c1cccc(OCc2cc(C(=O)N3CC4C[C@@H]5CC3C[C@H](C4)C5)no2)c1 | ? | 29* | 16% | 36 | -4% | 5%
CCN(CC)CCCN1C=C2C(=O)C(C)(OC(=O)CCc3ccccc3)C(=O)C=C2C=C1c1ccc(C#N)cc1 (configuration not stated) | ? | -2 | ? | -1 | 1% | -3%
O=[N+]([O-])c1ccc(C2Oc3ccccc3C3CC(c4ccccc4)=NN32)s1 (configuration not stated) | 0% | 61* | ? | 114* | -94% | .
CCCCCC1CC(CC(=O)Nc2ccc([N+](=O)[O-])cc2)C(=O)O1 (configuration not stated) | -14% | 5 | -20% | 5 | -17% | -9%
Cc1nn(-c2cccc(Cl)c2)c(Cl)c1/C=N/NC(=O)c1cccnc1 | 8% | 17* | 44% | 22 | -5% | 0%
Cc1ccc(NC(=O)CSc2ccc3nnc(-c4ccccn4)n3n2)cc1 | ? | -2 | 13µM* | 5 | 0% | -7%
Cc1cccn2c(=O)c3cc(C(=O)NC4CCCC4)c(=N)n(CCc4ccccc4)c3nc12 | 0.47µM* | 3 | 4.1µM* | -19 | 0% | 3%
Cc1c(Cl)cccc1NC(=S)N1CCN(S(=O)(=O)c2cccs2)CC1 | 1.9µM* | -1 | ? | 5 | -1% | 1%
CCOC(=O)c1ccc2nc(NC(=O)c3ccco3)sc2c1 | 74% | 27* | 130% | 35* | -75% | 15%
Fc1ccc(CO/N=C/C2=C(Cl)c3ccccc3CC2)cc1 | 40% | 12* | 11% | 80* | -3% | 64%
CC(=O)NC(c1ccccc1)c1nc(-c2ccc(Cl)cc2)cs1 (configuration not stated) | . | . | . | . | . | -3%
Cc1cc(C(=O)NC2CCCc3c2cnn3-c2cc(F)cc(F)c2)nn1C (configuration not stated) | 34% | 15 | ? | 25* | 0% | -1%
CCOC(=O)C1(Cc2ccccc2)CCN(Cc2ccc3c(c2)OCCO3)CC1 | ? | -2 | ? | -7 | 1% | -1%
O=c1[nH]nc(-c2ccc[nH]2)[nH]1 | . | . | . | . | . | 6%
CC(C)CC(=O)NC(=S)NCCc1ccccc1 | ? | 26* | ? | 57* | 2% | 51%
CCN(CC)c1ccc(NC(=O)c2ccccc2)cc1S(=O)(=O)Nc1ccccc1OC | 1.5µM* | 8 | ? | 15 | -19% | -14%
O=C(Nc1ccc(C(=O)N2CCOCC2)cc1)Nc1cccc(Cl)c1 | 86% | 44* | ? | 65* | -32% | -5%
CC(NC(=O)c1sc2ccccc2c1Cl)C1CCCO1 (configuration not stated) | 113% | 36* | 78% | 24 | 3% | 10%
COc1ccccc1NC(=O)Nc1ccccc1N1CCOCC1 | 11% | 13 | 13% | 31 | -1% | -1%
CC(C)c1ccc(NC2(C#N)C(=O)Nc3ccccc32)cc1 (configuration not stated) | -15% | 2 | . | -4 | 1% | -2%
COc1ccc2[nH]c3c(c2c1)CCNC3(C)CCc1ccc(Cl)nc1 (configuration not stated) | . | -4 | ? | 19 | -1% | -10%
O=C(NCc1nc(-c2ccc(C(F)(F)F)cc2)no1)c1cccs1 | -34% | 8.2* | 35% | 18 | -8% | 5%
CCN(CC)Cc1c(NC(=O)c2ccccc2)sc(C)c1C | 30% | 8 | 42% | 32 | 1% | 6%
COc1ccc(C(=O)/C=C/c2ccsc2)cc1CSCC(=O)O | ? | -2 | 6.6µM* | -11 | -4% | -11%
CCC(=O)NC(=S)Nc1ccc2oc(-c3ccc(OC)cc3)nc2c1 | 55% | 15 | -29%[5.75 µM] | 24 | 0% | 14%
SMILES | Pf growth 48h | Cycloheximide cs | Pf growth 96h | Shiga toxin inh | SARS PLpro yeast | AMA1-RON2 inh
COc1ccc(C2CC(c3ccccc3)Oc3cc(C)cc(C)c32)cc1 (configuration not stated) | . | 8 | . | 13 | . | .
COc1ccccc1CCNC(=O)C(=O)NCC1OCCN1S(=O)(=O)c1ccc2c(c1)OCCO2 (configuration not stated) | ? | 14 | ? | -7 | . | -5%
CC(C)CC(=O)Nc1ccc(Nc2ccccc2)cc1 | 29% | 31 | 18% | 36* | -22% | -17%
C=CCNC(=O)c1ccc(-c2cccc([N+](=O)[O-])c2)o1 | 53% | 37* | -30% | 69* | -3% | -18%
Cc1cc(C=O)sc1[B-](F)(F)F | . | . | . | . | . | 11%
Cc1ccc(S(=O)(=O)N2CCOCC2)c2nsnc12 | . | -5 | 31% | -17 | 12% | -8%
O=C(Cc1csc(-c2ccccc2)n1)NCc1ccc(F)cc1 | 9% | -1 | -9% | 4 | -28% | -7%
CCOC(=O)C1(CCc2ccccc2)CCN(Cc2ccc(O)cc2)CC1 | ? | -7 | 5% | -9 | 0% | 8%
Nc1nc(Cl)cc(N2CCOCC2)n1 | 38% | -2 | ? | -7 | 10% | 0%
O=C(Nc1ccc([N+](=O)[O-])cc1)Nc1ccc([N+](=O)[O-])cc1 | 2.7µM* | . | 2.4µM* | . | . | .
CCN=C1S/C(=C\c2cc(OCC)c(O)cc2Br)C(=O)N1CC | 12µM* | -1 | 10µM* | 0 | 7% | 15%[11.6 µM]
CCN1CCc2c(sc(NC(=O)c3ccc(S(=O)(=O)N(C)CC4CCCO4)cc3)c2C(N)=O)C1 (configuration not stated) | ? | 3 | 10µM* | -13 | 5% | -6%
COc1ccc(C(=O)N2CCC(C(=O)Nc3ccc4c(c3)OCO4)CC2)cc1 | ? | 5 | 57% | 14 | ? | 1%
CC(/C=N/NC(=O)c1ccncc1)=C\c1ccc(C(C)C)cc1 | 4.7µM* | 52* | 5.2µM* | 128* | 3% | 6%
CC1CN=C(Nc2ccc(F)cc2)S1 (configuration not stated) | 4% | -1 | 13% | -1 | 0% | -4%
COC(=O)c1cc2c(ccn2-c2ccc(F)cc2)n1Cc1ccc(OC)cc1 | ? | 47* | ? | 54* | -15% | ?
NC(N)=Nc1nc(CSCC/C(N)=N/S(N)(=O)=O)cs1 | -1% | -3 | 4.3µM*! | -13 | -8% | 70%
Cc1ccc(C)c(OCC(O)CN2CCCCC2C)c1 (configuration not stated) | ? | -3 | 10µM* | -11 | 0% | -3%
Nc1nnc(-c2ccc(Cl)cc2Cl)s1 | 61% | 23* | -2% | 58* | -2% | 3%

Compound activity from PubChem.
